Measurements: PubChem BioAssay AID624364 (Broad Institute, 2012)
Potency and affinity values are given separately. The source made the active and inactive calls.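 Rule for the calls: active = compounds lowering ATP signal whose fitted half-maximal concentration is at most twice the top tested dose; inconclusive = flat fit with 30 to 70% loss, or bad fit; inactive = the rest.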

experiment: cytotoxicity in MITF-independent A375 cells – cell-based, CellTiter-Glo luminescence, dry powder, set 4, counter-screen for MITF inhibitor project, dose response (AID 624364); conditions: CellTiter-Glo ATP luminescence, 24 h; series mostly up to 35 µM

Q: Which outcome does the source give for C=CCNC1=C(NCCCN2CCOCC2)C(=O)c2ccccc2C1=O here?
A: inactive

Q: With COc1ccc(C2=C(NC(=O)c3ccc(OC)cc3-c3cccc(OC)c3)C(=O)c3ccccc3C2=O)cc1 as the compound, how does the outcome read?
A: inactive

Q: Which outcome does the source give for CN1CCN(C2=C(NS(=O)(=O)c3cccs3)C(=O)c3ccccc3C2=O)CC1 here?
A: inactive

Q: For O=C(NC1=C(N2CCN(c3ccccc3)CC2)C(=O)c2ccccc2C1=O)c1ccccc1, which outcome is on record?
A: inactive

Q: With C=CCNC1=C(NCC=C)C(=O)c2ccccc2C1=O as the compound, how does the outcome read?
A: inactive
